According to PubChem BioAssay AID720579 (National Center for Advancing Translational Sciences (NCATS), 2013):
The whole screen tested about 310,000 compounds, of which about 1,900 (0.61%) were called active. About 8% were inconclusive and are not listed. The call rests on the fitted dose curve; tested in A549 cells. Shown is part of a subset that was picked to be rich in actives. Where a call stands in place of a potency, no number is given.

Assay: qHTS for Stage-Specific Inhibitors of Vaccinia Orthopoxvirus: mCherry Reporter Primary qHTS; further: nearly all actives have a fitted effect of over 35% in size
Conditions: Vaccinia virus mCherry reporter infection, fluorescence; series mostly up to 36.5 µM
Potency means the concentration at half of the fitted maximal effect.

Row | Compound | Potency
1 | CN(C(=O)c1cccc(NC(=O)Cc2ccc(NC(=O)C3CCN(C(=O)C4CCCCC4)CC3)cc2)c1)C1CCC1 | inactive
2 | CC1(c2cccc(Br)c2)NC(=O)N(CC(=O)NCCC2=CCCCC2)C1=O (stereo not drawn) | inactive
3 | O=C(CCCO)N/N=C/c1cc(Br)ccc1O | inactive
4 | COc1ccc(S(=O)(=O)NCCc2c[nH]c3ccccc23)cc1OC | inactive
5 | COc1cc(C)c(CN2CCN(C(=O)CCC(=O)c3ccc(C)s3)CC2)cc1OC | inactive
6 | Cc1ccc(S(=O)(=O)N2C[C@H]3n4c(=O)ccc(=O)n4C[C@H](OC(=O)NC4CCCC4)[C@@]3(O)C2)cc1 | inactive
7 | CC1Cc2ccccc2N1S(=O)(=O)c1ccc(Cl)nc1 (stereo not drawn) | 15.8 µM (active)
8 | CCCCOc1ccc(C(=O)NO)cc1 | inactive
9 | O=c1[nH]c(NCCO)nnc1Cc1ccc(Cl)cc1 | inactive
10 | CC(=O)/C(=N\Nc1ccc(Cl)cc1Cl)Sc1cccc2cccnc12 | 3.55 µM (active)
11 | Cc1nn(-c2ccccc2)c(C)c1NC(=O)CCl | 10 µM (active)
12 | CC(C)(C)NCC(O)COc1cccc2[nH]c(=O)[nH]c12 (stereo not drawn) | inactive
13 | Cc1ccc(NC(=O)c2cc(-c3ccccc3O)n[nH]2)cc1C | inactive
14 | CCOC(=O)[C@]12CCC=C1N(CCC1=CCCCC1)C(=O)[C@H](CC(=O)NCc1ccc(C)o1)C2 | inactive
15 | CC1(C(=O)O)CCCN(C(=O)/C=C/c2ccccc2)C1 (stereo not drawn) | inactive
16 | COc1ccc(-c2cc3nc(NCCOc4ccccc4)ccn3n2)cc1 | inactive
17 | COC(=O)Cc1ccc(OC2(C)CCN(Cc3ccc4c(c3)OCCO4)C2)cc1 (stereo not drawn) | inactive
18 | Cc1cc(C)c2c(=O)n3c(nc2c1)C(CC(C)C)NC(=O)c1cc2ccccc2cc1-3 (stereo not drawn) | 10 µM (active)
19 | COc1ccc(Cc2nnc(N/N=C/c3ccccc3O)[nH]c2=O)cc1OC | 1.26 µM (active)
20 | CC(C)c1cc(C(=O)NC2CCCCCC2)c2ccccc2n1 | inactive
21 | CCC1NC(=O)c2cccnc2-n2c1nc1ccc(C)cc1c2=O (stereo not drawn) | inactive
22 | CCOC(=O)N1CCN(C(=O)C[C@@H]2C[C@@]3(C(=O)OC)CC(C)(C)CC=C3N(Cc3ccco3)C2=O)CC1 | inactive
23 | CCCCCCCNc1ccc(/C=C/c2ccnc3ccccc23)cc1 | inactive
24 | COc1ccc(CN2CCOC2=O)cc1OC | inactive
25 | CCc1ccc2c(c1)NC(=O)C2(C)Cc1ccc(OC(F)(F)F)cc1 (stereo not drawn) | inactive

Row | Compound | Potency
26 | CC(C)(C)c1cc(C(=O)N/N=C/c2ccc([N+](=O)[O-])s2)n[nH]1 | 11.2 µM (active)
27 | CCC(c1nnnn1-c1ccc2c(c1)OCCO2)N1CCN(c2ccc(C(F)(F)F)cn2)CC1 (stereo not drawn) | inactive
28 | CC(O)(c1cccc(F)c1)c1nc(-c2ccc3c(c2)OCO3)cs1 (stereo not drawn) | inactive
29 | CCC(C)N1C(=O)S/C(=C/c2ccc(Sc3nc4ccccc4[nH]3)o2)C1=O (stereo not drawn) | 12.6 µM (active)
30 | CC1Cc2ccccc2N1S(=O)(=O)c1c(N)n(C)c(=O)n(C)c1=O (stereo not drawn) | inactive
31 | O=C(CC(CC(=O)c1ccccc1)c1ccco1)c1ccccc1 | inactive
32 | CCN(CC)c1ccc(/C=N/Nc2nc(C)cc(C)n2)c(O)c1 | 2.51 µM (active)
33 | CCC(C)C(=O)O[C@@H]1C[C@@]2(C)C(c3ccoc3)OC(=O)CC23OC2(C)O[C@@]14[C@@]1(C)C(CC(=O)OC)C5(C)CC1(O)C(O)(C5OC(=O)C1(C)OC1C)C(OC(C)=O)[C@@]34O2 (stereo partly drawn) | inactive
34 | O=C(C1CC(=O)N(C2CCCCC2)C1)N1CCN(c2ccccc2)CC1 (stereo not drawn) | inactive
35 | C/C(=N\NC(=O)Cc1ccc(Br)cc1)c1cccnc1 | inactive
36 | CCCCCCOc1ccc(OC(=O)c2cccnc2)cc1 | 10 µM (active)
37 | COc1ccc2sc(-c3ccc(N(C)C)cc3)c(-c3ccc4cc[nH]c4c3)c2c1 | inactive
38 | CCc1cc(C(=O)N(CC)CC(=O)Nc2c(F)cccc2F)sc1C | inactive
39 | CCOc1ccc(C(=O)NC(C(=O)NCc2ccccn2)C(C)C)cc1 (stereo not drawn) | inactive
40 | COc1ccc(NS(=O)(=O)c2ccc3oc(SCC(N)=O)nc3c2)cc1 | 3.55 µM (active)
41 | COc1cccc(-c2cc3nc(NCc4ccccc4OC)n(C)c(=O)c3s2)c1 | inactive
42 | CCN(CC)c1ccc(/C=C/c2c(C)cnc3ccc(C)cc23)cc1 | inactive
43 | CCc1nc2c(OCc3ccc(C(=O)OC)cc3)cccn2c1N(C)C(=O)C(C)C | inactive
44 | CC(C)NC(=S)NN=C1CCCCCCCCCCC1 | inactive
45 | [O-][n+]1onc2c1CCc1[nH]c(-c3ccccc3)nc1-2 | 15.8 µM (active)
46 | CN1CCc2nc(SC(C(=O)O)c3ccccc3)c(C#N)c(-c3cccs3)c2C1 (stereo not drawn) | inactive
47 | CC(C)c1cc(N=O)cc(C(C)C)c1O | inactive
48 | c1cncc(CNCCc2c[nH]c3ccccc23)c1 | inactive
49 | COc1ccc(-c2ccc(C(=O)NC(C)C)c3occc23)c(C)c1 | inactive
50 | CN(C(=O)CN1CCN(c2cc(-c3ccc(OCc4ccccc4)cc3)ncn2)CC1)c1ccccc1 | 7.94 µM (active)

Row | Compound | Potency
51 | COc1cccc(C(=O)Nc2nc3ccc(S(C)(=O)=O)cc3s2)c1 | inactive
52 | CCc1c(-c2ccc(F)cc2)ncn1Cc1cccc(-c2ccccc2)c1 | inactive
53 | Cc1ccc(CNC(=O)CSC2=Nc3ccccc3C3=NC(C)C(=O)N23)cc1 (stereo not drawn) | inactive
54 | CCN(CC)S(=O)(=O)c1ccc(N2CCCC2)c(NC(=O)c2ccc([N+](=O)[O-])o2)c1 | 14.1 µM (active)
55 | COc1ccc2c(c1)Cc1sc(NC(=O)c3ccccc3Br)nc1-2 | 11.2 µM (active)
56 | Fc1ccc(-c2nnc(CSc3nnc(-c4ccc5c(c4)OCO5)o3)o2)cc1 | 28.2 µM (active)
57 | Cc1cc(C)nc(N/N=C/c2ccncc2)n1 | inactive
58 | CCCCOCCCNC(=O)C[C@@H]1C[C@@]2(C(=O)OCC)CCCC=C2N(CCC2=CCCCC2)C1=O | inactive
59 | Cc1ccccc1NC(=O)Cc1nc(COC(=O)CNC(=O)c2ccc(Cl)cc2Cl)cs1 | inactive
60 | COc1ccc(-c2nnc(-c3ccc4ccccc4c3)o2)cc1 | inactive
61 | CC1(C(=O)NS(=O)(=O)c2ccccc2)CCN1C(=O)C/C=C/c1ccccc1 (stereo not drawn) | inactive
62 | CC(=O)c1cccc(-c2cnc3c(NC=O)cc(-c4cccc(C(=O)N(C)C)c4)cn23)c1 | inactive
63 | CCCCN(C(C)=O)c1ccc2c(c1)C1CC2CCN1Cc1ccccc1 (stereo not drawn) | inactive
64 | COc1ccc(C(C#N)=C2C=CC(=NO)c3ccccc32)cc1 | inactive
65 | CN(N=O)c1ccc(C=C2c3ccccc3-c3ccccc32)cc1 | inactive
66 | CC(C)(C)C1CCC(=O)N2CCC[C@]2(c2ccccc2)C1 (stereo partly drawn) | inactive
67 | O=C(CSC1=Nc2ccccc2C2=NC(c3ccccc3)C(=O)N12)NCC1CCCO1 (stereo not drawn) | inactive
68 | COc1ccc2[nH]c(C(=O)N3CCN(C)CC3)c(C)c2c1 | inactive
69 | COc1ccc2sc(-c3ccc(S(C)(=O)=O)cc3)c(C#Cc3cncn3C)c2c1 | inactive
70 | CCc1ccc2c(c1)C1(NN=C(c3ccccc3)S1)C(=O)N2 (stereo not drawn) | 14.1 µM (active)
71 | CCc1cc2c(N3CCN(c4nnc(CC)s4)CC3)ncnc2s1 | 12.6 µM (active)
72 | COC(=O)c1ccccc1N=NNc1ccc([N+](=O)[O-])cc1 | inactive
73 | CCN(CC)S(=O)(=O)c1cc(C(=O)Nc2cc(S(=O)(=O)N3CCOCC3)ccc2N2CCCC2)ccc1F | inactive
74 | O=C(Oc1ccc(Br)cc1)c1cccnc1 | inactive
75 | CN(C)C(=O)CCc1ccc2c3c([nH]c2c1)[C@]1(CCC2CCCC2)[C@@H](C(=O)N2CCOCC2)C[C@H](CC(=O)NCc2ccco2)C(=O)N1CC3 | inactive

Row | Compound | Potency
76 | COC(=O)[C@]12CCCCC=C1N(CCC1=CCCCC1)C(=O)[C@H](CC(=O)N1CCSCC1)C2 | inactive
77 | CC(C)(C)S(=O)N1Cc2cc(C(=O)NCCCN3CCOCC3)nc(-c3cccc(-c4cc5ccccc5o4)c3)c2[C@H]1CCO (stereo partly drawn) | inactive
78 | CCOc1ccc(/C=N\NC(=O)c2c(C)nc3cc(C)ccn23)cc1 | inactive
79 | COc1cc(C=C(OC(C)=O)c2ccc3c(c2)OCO3)cc(OC)c1OC | inactive
80 | CN(Cc1ccccc1)C(=O)c1ccc(COc2ccccc2)cc1 | inactive
81 | O=C(NCc1cccc(C(F)(F)F)c1)c1ccc2sc(COCCO)nc2c1 | inactive
82 | COC(=O)c1cc(-c2cccs2)nc2ccccc12 | inactive
83 | CCc1nc2c(OCc3cccc(OC)c3)cccn2c1N(C)C(=O)C(C)C | inactive
84 | CN(Cc1ccccc1)c1ccc(/C=C/c2ccnc3ccccc23)cc1 | inactive
85 | Cc1ccc(S(=O)(=O)N2CCN(c3ncnc4ccccc34)CC2)cc1 | inactive
86 | COc1ccc(NS(=O)(=O)c2ccc(N3CCOCC3)c(NC(=O)c3ccccc3Br)c2)cc1 | inactive
87 | C=CC[C@@H](Cc1ccc(F)cc1)C(=O)OC[C@H]1CCCN1C(=O)[C@H](CC=C)CC(=O)N(CCO)Cc1ccccc1 | inactive
88 | Brc1cccc[n+]1Cc1cccc(C[n+]2ccccc2Br)c1 | inactive
89 | S=C(NCc1cccnc1)Nc1ccc(Cl)cc1Cl | inactive
90 | COc1ccc(C(=O)C(OP(=O)(OC)OC)c2ccccc2OC)cc1 (stereo not drawn) | inactive
91 | C/C(=N\NC(=O)c1ccccc1F)c1ccccn1 | 2 µM (active)
92 | CCc1nc2ccc(C(=O)NCc3ccc(OC)cc3)cn2c1N(CC)Cc1cccc(Br)c1 | inactive
93 | CC(C)Nc1ncnc2c1ncn2[C@H]1CN(Cc2ccncc2)C[C@@H](CO)O1 | inactive
94 | Cc1ccccc1S(=O)(=O)NC(=O)C1(C)CCN1C(=O)C1(c2ccccc2)CCCC1 (stereo not drawn) | inactive
95 | Oc1ccccc1-c1cc(-c2ccc(Cl)cc2)n[nH]1 | 8.91 µM (active)
96 | Cc1ccc(-c2nnc(SCc3ccccc3C)o2)cc1 | inactive
97 | NC(=S)NN=C1CCCC(C(F)(F)F)C1 (stereo not drawn) | 10 µM (active)
98 | O=C(CSc1nnc(CNC(=O)c2ccc(F)cc2)o1)Nc1ccc2c(c1)OCO2 | inactive
